# Measured values taken from PubChem BioAssay AID894 (National Center for Advancing Translational Sciences (NCATS), 2007).
# Where “and” joins values, the source holds several entries; their conditions need not be identical. Equal entries are not always repeated. Hit rate of the full screen: of about 150,000 compounds, about 6,500 (4.3%) were called active. Inconclusive results (about 12%) are left out. The call rests on the fitted dose curve; in most records, active means well fitted inhibition curve with a large enough effect (not every such curve was filed as active); inconclusive means small, poorly fitted or top-dose-only effect, or another doubt; inactive means no such curve, though single readings can be large or run the other way. The sample as a whole holds a higher share of actives than the screen did.
# Target: 15-hydroxyprostaglandin dehydrogenase [NAD(+)] (Homo sapiens) (UniProt P15428)
# Experiment: qHTS Assay for Inhibitors of HPGD (15-Hydroxyprostaglandin Dehydrogenase)
# Conditions: purified HPGD, NADH fluorescence kinetic, PGE2 substrate; activity change, negative = inhibition: stronger effect = lower value
# Excerpt: Human 15-Hydroxyprostaglandin dehydrogenase (HPGD) catalyzes the inactivation of prostaglandin E2, and plays a major role in cancer biology by antagonizing the oncogenic potential of cyclooxygenase type 2 (COX2). Assays are available, based on absorbance/fluorescence increase of NADH with the substrate 15-OH prostaglandin E2. References 1. Myung SJ, Rerko RM, Yan M, Platzer P, Guda K, Dotson A, Lawrence E, Dannenberg AJ, Lovgren AK, Luo G, Pretlow TP, Newman RA, Willis J, Dawson D, Markowitz SD. 15-Hydroxyprostaglandin dehydrogenase is an in vivo suppressor of colon tumorigenesis. […] 2. Yan M, Rerko RM, Platzer P, Dawson D, Willis J, Tong M, Lawrence E, Lutterbaugh J, Lu S, Willson JK, Luo G, Hensold J, Tai HH, Wilson K, Markowitz SD. 15-Hydroxyprostaglandin dehydrogenase, a COX-2 oncogene antagonist, is a TGF-beta-induced suppressor of human gastrointestinal cancers. Proc Natl Acad Sci U S A. 2004 Dec 14;101(50):17468-73. 3. Yang L, Amann JM, Kikuchi T, Porta R, Guix M, Gonzalez A, Park KH, Billheimer D, Arteaga CL, Tai HH, Dubois R, Carbone DP, Johnson DH. Inhibition of Epidermal Growth Factor Receptor Signaling Elevates 15-Hydroxyprostaglandin Dehydrogenase in Non-Small-Cell Lung Cancer. Cancer Res. 2007 Jun 15;67(12):5587-5593. Inhibition of HPGD activity was screened by utilizing prostaglandin as an electron donor and NAD+ as an electron acceptor/cofactor. An increase in the fluorescence intensity due to conversion of NAD+ to NADH was used to measure the enzyme activity. NIH Chemical Genomics Center [NCGC] Structural Genomics Consortium [SGC]
# Buffer: 50 mM Tris-HCl, 0.01% Tween 20, pH 8. Enzyme Buffer: 50 mM Tris-HCl, 0.5 mM NAD+ and 0.01% Tween 20, pH 8. Reagents/Controls: Buffer in columns 3 and 4 as negative control (no enzyme). Substrate/cofactor solution: 1 mM NAD+ and 30 uM prostaglandin (Sigma, prostaglandin E2, # P5640) final concentrations dispensed throughout the plate. Enzyme: 20 nM HPGD final concentration in columns 1, 2, 5-48. Column 1 and 2 is neutral (100% activity). A titration of control inhibitor GW5074 (G6416 Sigma-Aldrich, St. Louis, MO) top concentration 10 mM in DMSO, then 1:2 dilution for a total of 16 concentrations in duplicate) was pin-transferred into column 2. Assay Steps: Three uL of enzyme were dispensed to 1536-well Greiner black solid bottom plates. Compounds and control inhibitor (23 nL) were transferred via Kalypsys PinTool. The plates were incubated for 15 min at room temperature, and then 1 uL of substrate/cofactor solution was added to start the reaction. The plates were immediately transferred to and read 5 times every 30 seconds on ViewLux High-throughput CCD imager (Perkin-Elmer) using 360 nm excitation and 450 nm emission fluorescence protocol. The fluorescence intensity difference between the last and the first time points was used to compute reaction progress.
# On the % scale 0 is the no-effect control and ±100 the full control effect; potency means the concentration at half of the fitted maximal effect.
# Sequence of 15-hydroxyprostaglandin dehydrogenase [NAD(+)] (Homo sapiens) (P15428 whole entry, looked up): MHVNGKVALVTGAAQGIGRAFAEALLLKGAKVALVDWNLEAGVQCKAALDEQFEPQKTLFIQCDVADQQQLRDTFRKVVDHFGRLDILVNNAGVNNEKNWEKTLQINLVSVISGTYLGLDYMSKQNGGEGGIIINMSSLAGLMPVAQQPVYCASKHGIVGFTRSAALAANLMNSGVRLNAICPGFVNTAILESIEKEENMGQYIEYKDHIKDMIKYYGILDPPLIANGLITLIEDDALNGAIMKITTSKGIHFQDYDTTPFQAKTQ
SMILES,"activity change, negative = inhibition",Potency
CCNC[C@H](O)c1cccc(O)c1,-6.69% (inactive),–
c1ccc(CCCCN2CCC(c3ccccc3)CC2)cc1,-7.8% (inactive),–
O=c1c2ccccc2nc(-c2ccc(Cl)cc2Cl)n1-c1ccncc1,-1.06% (inactive),–
COC(=O)c1ccc2[se]c(CC3CCCCC3)c(I)c2c1,-2.23% (inactive),–
CCCCCCCCc1[se]c2ccccc2c1Br,1.04% (inactive),–
O=C(c1cc(-c2ccncc2)nc2ccccc12)N1CCC2(CC1)OCCO2,-3.06% (inactive),–
Cc1ccc(-n2c(C)cc(/C=C3\C(=O)NC(=O)N(C)C3=O)c2C)cc1C,-10.2% (inactive),–
Cc1noc(C)c1CSc1nc2cc(S(=O)(=O)N3CCOCC3)ccc2o1,–,7.94 µM (active)
COC(=O)N(c1ccc(OC)cc1)P1(=S)OCCC(C)O1 (centres undefined),–,4.47 µM (active)
CCCC[N+]1(C)C2CC(OC(=O)C(CO)c3ccccc3)CC1C1OC12 (centres undefined),-2.83% (inactive),–
CC(C)(C)c1ccc(CN2C(=O)CN=C(c3ccccc3)c3ccccc32)cc1,-17.9% (inactive),–
c1ccc(Cc2nn3c(Cn4cnc5ccccc54)nnc3s2)cc1,–,7.08 µM (active)
O=C1/C(=C\c2ccc3c(c2)OCO3)N2CCC1CC2,–,25.1 µM (active)
Fc1ccc(C(OCCN2CCN(C/C=C\c3ccccc3)CC2)c2ccc(F)cc2)cc1,-13.4% (inactive),–
CN(C)C1C(=O)C(C(N)=O)=C(O)[C@@]2(O)C(=O)C3=C(O)c4c(O)cccc4[C@@](C)(O)C3C[C@@H]12 (some centres undefined),-15.2% (inactive),–
OC(Cn1c2ccccc2c2ccccc21)C[n+]1ccccc1 (centres undefined),-3.99% (inactive),–
CC(C)CC(C)Nc1ccc(Nc2ccccc2)cc1 (centres undefined),-6.53% (inactive),–
COC1=C[C@@H]2[C@@H]3Cc4ccc(OC)c(O)c4[C@]2(CCN3C)CC1=O,-2.46% (inactive),–
COC1=C[C@]23CCCN2CCc2cc4c(cc2[C@@H]3[C@@H]1O)OCO4,-6.42% (inactive),–
C[C@H](Br)C(=O)N[C@H](CO)C(=O)O,-10.5% (inactive),–
COc1ccc(S(=O)(=O)NCc2ccc(C(=O)N3CCC4(CC3)OCCO4)cc2)cc1,-19.1% (inactive),–
CC(=O)c1ccc(OC(NC(=O)Cc2ccccc2)C(Cl)(Cl)Cl)cc1 (centres undefined),–,12.6 µM (active)
Nc1ccc([N+](=O)[O-])cc1,-4.46% (inactive),–
CCCCC/C=C\C/C=C\C/C=C\C/C=C\CCCCCC(=O)NCCO,-7.58% (inactive) and -6.46% (inactive),–

SMILES,"activity change, negative = inhibition",Potency
Cc1cc(-c2n[nH]c(=S)n2-c2ccc(C)c(C)c2)no1,–,5.62 µM (active)
CCOP(=O)(OCC)C(NC(=O)c1ccc(C)cc1)C(Cl)(Cl)Cl (centres undefined),-5.69% (inactive),–
c1csc(CN2CC3(CCNCC3)C2)n1,-15.7% (inactive),–
ClC(Cl)(Cl)c1ccccc1,-5.6% (inactive) and -7.46% (inactive),–
C=CC#N,-3.54% (inactive),–
CC(=O)NBr,-7.45% (inactive),–
C1CC[C@H]([C@@]23C[C@H](C[C@H]4CCCN[C@H]42)[C@@H]2CCCCN2C3)NC1,-4.36% (inactive),–
Cc1ccc(N2C(=O)NC(=O)C(CCc3ccncc3)(Cc3cccc(Cl)c3Cl)C2=O)cc1 (centres undefined),-5.28% (inactive),–
COc1cc(C(c2c(O)c3ccccc3oc2=O)c2c(C)n(C)n(-c3ccccc3)c2=O)ccc1O (centres undefined),-3.16% (inactive),–
O=c1c2ccccc2nc(-c2ccco2)n1-c1ccc(Br)cn1,-7.61% (inactive),–
Clc1ccccc1,-8.83% (inactive),–
CC(C)(c1ccc(OC[C@@H]2CO2)cc1)c1ccc(OC[C@H]2CO2)cc1,–,12.6 µM (active)
CCN(CC)C(=O)c1ccc(NC(=O)c2cc(-n3cnnc3)ccc2Cl)cc1,–,1.41 µM (active)
CCOC(=O)c1ncn2c1[C@@H]1CCCN1C(=O)c1cc(OC)ccc1-2,-9.65% (inactive),–
CC(C)(O)c1[se]c2ccccc2c1I,-24.2% (inactive),–
CC(=O)OC1C2CCC3C1(CC(O)[C@@]1(O)[C@@H](CC(O)C1(C)C)[C@]3(C)O)C[C@@]2(C)O (some centres undefined),-0.742% (inactive),–
CCC/C(=N\O)c1c[nH]c2ccccc12,-17.4% (inactive),–
CCN1C[C@@]2(COC)CC[C@H](OC)[C@]34[C@@H]1[C@]1(OCO[C@@]15C[C@@H](OC)C1C[C@H]3[C@H]5[C@@H]1OC)[C@H](O)[C@@H]24,-0.114% (inactive),–
O=[N+]([O-])c1ccc(Cl)c(Cl)c1,-4.16% (inactive),–
O=C(C1CC(=O)N(C2CCCC2)C1)N1CCC2(CC1)OCCO2 (centres undefined),6.18% (inactive),–
N#Cc1c(Cl)c(Cl)c(Cl)c(C#N)c1Cl,–,2.51 µM (active)
CNCC[C@H](Oc1ccc(C(F)(F)F)cc1)c1ccccc1,-9.03% (inactive) and -8.03% (inactive) and -3.66% (inactive),–
O=C(O)C1C2CCC(O2)C1C(=O)O (centres undefined),-2.85% (inactive),–
Cc1cccc(-n2c(C)nc3cc(C(=O)N4CCC5(CC4)OCCO5)ccc32)c1,–,14.1 µM (active)

SMILES,"activity change, negative = inhibition",Potency
CNC(=S)N/N=C1\C2CN3CCN(C2)CC1(c1ccccc1)C3,4.55% (inactive),–
Clc1cccc(Cl)c1Cl,-10.3% (inactive),–
CCN1C[C@]2(C)CC[C@H](O)[C@@]34[C@@H]5CC6[C@@H](OC)C[C@@](O)([C@@H]5[C@@H]6O)[C@H](C[C@@H]23)[C@H]14,-6.3% (inactive),–
CCCCCCCCCCCCCC(=O)O[C@@H]1[C@@H](C)[C@@]2(O)[C@@H](C=C(CO)C[C@]3(O)C(=O)C(C)=C[C@@H]23)[C@@H]2C(C)(C)[C@]12OC(C)=O,-19% (inactive),–
Cc1cccc([C@H](C)c2cnc[nH]2)c1C,-10.2% (inactive),–
N[C@H](Cc1o[nH]c(=O)c1Cl)C(=O)O,0.654% (inactive),–
C[C@@]12CCC3C(CC[C@@H]4CC(O)CC[C@@]34C)C1CCC2O (some centres undefined),-3.43% (inactive),–
CC(=O)c1c(O)c(C)c(O)c(Cc2c(O)c3c(c(C(=O)/C=C/c4ccccc4)c2O)OC(C)(C)C=C3)c1O,-19.2% (inactive) and -15.4% (inactive),–
O=c1oc2ccccc2c(O)c1C(c1ccccc1O)c1c(O)c2ccccc2oc1=O,-2.8% (inactive),–
CCC1(c2ccccc2)C(=O)NC(=O)N(C)C1=O (centres undefined),-4.89% (inactive),–
CCC(=NCCc1ccccc1)c1c(O)n(C2CCCCC2)c(=O)[nH]c1=O,-16.1% (inactive),–
Cc1cccc(N2C(=O)NC(=O)/C(=C\c3cnn(-c4ccccc4)c3)C2=O)c1,–,10 µM (active)
CC(=C1C(=O)c2ccccc2C1=O)N1CCN(CCN=Cc2c(O)n(C)c(=O)n(C)c2=O)CC1,-26.9% (inactive),–
CC(C)(O)/C=C\C(=O)[C@](C)(O)[C@H]1[C@H](O)C[C@]2(C)[C@@H]3CC=C4[C@@H](C=C(O)C(=O)C4(C)C)[C@]3(C)C(=O)C[C@@]12C,-9.86% (inactive),–
CC(=O)O[C@H]1CC[C@@]2(C)[C@@H](CC[C@H]3[C@H]2CC(=O)[C@]2(C)[C@@H]3C[C@@H](N3CC3)[C@H]2C(C)=O)C1,-8.48% (inactive),–
CCCCn1c(O)c(C(CC)=NCc2ccco2)c(=O)[nH]c1=O,1.83% (inactive),–
CN[C@@H]1C[C@H]2O[C@@](C)([C@@H]1OC)n1c3ccccc3c3c4c(c5c6ccccc6n2c5c31)C(=O)NC4,-25.7% (inactive),–
CN(C)[C@@H]1C(=O)C(C(N)=O)=C(O)[C@@]2(O)C(=O)C3=C(O)c4c(O)cccc4[C@@](C)(O)C3CC12 (some centres undefined),-24.8% (inactive),–
CC(Cl)Cl,-8.77% (inactive),–
CC(=O)NC(=O)NC(C)Cc1ccccc1 (centres undefined),-9.28% (inactive),–
O=C(OCC1O[C@@H](OC(=O)c2cc(O)c(O)c(O)c2)[C@@H](OC(=O)c2cc(O)c(O)c(O)c2)[C@@H](OC(=O)c2cc(O)c(O)c(O)c2)[C@@H]1OC(=O)c1cc(O)c(O)c(O)c1)c1cc(O)c(O)c(O)c1 (some centres undefined),–,10 µM (active)
Cc1ccc(Cn2c(C)c3cnn(CC(=O)N4CCC5(CC4)OCCO5)c(=O)c3c2C)cc1,-21.8% (inactive),–
C=CCSSCC=C,–,8.91 µM (active)
NCC[Se][Se]CCN,–,2.82 µM (active)

SMILES,"activity change, negative = inhibition",Potency
c1csc(CN2CCCC3(CCNCC3)C2)n1,-0.589% (inactive),–
CCC(=NCc1ccco1)c1c(O)n(Cc2ccccc2)c(=O)[nH]c1=O,–,15.8 µM (active)
Cc1ccc(N(C)C(=O)Oc2cccc3ccc(C)nc23)cc1,-1.1% (inactive),–
CC(C)N(CC#CCC1(O)c2ccccc2-c2ccccc21)C(C)C,-8.59% (inactive),–
Cc1cccc2c3c(ccc12)C1=C(C(=O)C3=O)C(C)CO1 (centres undefined),–,17.8 µM (active)
COc1c(O)ccc2c1-c1c3c(cc4c1C(C2)N(C)CC4)OCO3 (centres undefined),-4.96% (inactive),–
CCC(C)C(=O)O[C@@H]1C[C@@]2(C)C(c3ccoc3)OC(=O)CC23OC2(C)O[C@@]14[C@@]1(C)C(CC(=O)OC)C5(C)CC1(O)C(O)(C5OC(=O)C1(C)OC1C)C(OC(C)=O)[C@@]34O2 (some centres undefined),-23.2% (inactive),–
CCN1CCN(C(=O)Cc2coc3cc(C)cc(C)c23)CC1,-14.1% (inactive),–
Clc1ccc([C@@H]2C[C@H]3CC[C@@H]2N3)cn1,0.221% (inactive),–
CC12CN3CC(C)(CN(C1)C3c1cccs1)C2 (centres undefined),-2.07% (inactive),–
C/C(=C\C=C/[C@@H](C)C(=O)O)[C@H]1CN[C@H](C(=O)O)[C@@H]1CC(=O)O,-11.8% (inactive),–
NCCc1ccc(S(=O)(=O)F)cc1,-8.88% (inactive),–
CCCCC/C=C\C/C=C\C/C=C\CCCCCCC(=O)NCCO,-7.26% (inactive) and -18.7% (inactive),–
Cc1ccnc(-n2c(C)cc(/C=C3\C(=O)NC(=S)N(C)C3=O)c2C)c1,–,20 µM (active)
O=C(NCc1cccs1)c1ccc(Br)o1,–,20 µM (active)
CCCCC/C=C\C/C=C\C/C=C\C=C\[C@H](CCCC(=O)O)OO,-9.41% (inactive),–
C=CCN1CCC23c4c5ccc(O)c4O[C@H]2C(=O)CC[C@@]3(O)C1C5 (some centres undefined),-13.3% (inactive),–
NCCc1c[nH]c2ccc(O)cc12,-4.55% (inactive) and -5.27% (inactive) and -12.4% (inactive),–
Cc1nc2ccccn2c1P(=S)(N1CCCCC1)N1CCCCC1,-26.7% (inactive),–
Cc1nc2nc(C)c(CCC(=O)N3CCC4(CC3)OCCO4)c(C)n2n1,-4.62% (inactive),–
c1ccc2c(c1)[I+]c1ccccc1-2,-12.3% (inactive) and -15.8% (inactive),–
N#CC(C#N)=Cc1cc(O)c(O)c([N+](=O)[O-])c1,–,22.4 µM (active)
